From PubChem BioAssay AID504832 (National Center for Advancing Translational Sciences (NCATS), 2011)
About 18,000 (5.8%) of roughly 310,000 compounds were called active. Roughly 22% stayed inconclusive and do not appear here. What follows is part of a selection rich in actives, with near analogues and random picks from the rest. A number with no mark means an inactive call. Calls come from the whole dose curve; as a rule, active = well fitted inhibition curve with a large enough effect; inconclusive = small, poorly fitted or top-dose-only effect, or another doubt; inactive = no such curve, though single readings can be large or run the other way.

assay: Primary qHTS for delayed death inhibitors of the malarial parasite plastid, 48 hour incubation; conditions: P. falciparum luciferase growth in erythrocytes; series mostly up to 28.7 µM; activity change, negative = inhibition: at the top concentration
Summary of the method: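 A one-generation exposure of luciferase-tagged malaria parasites in RPMI 1640/Albumax erythrocyte culture, 37 C and 5% CO2. Inhibition is inferred from decreased luminescence after adding detection reagent.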
% is set by controls: 0 for no effect and ±100 for the full control effect; potency is the fitted concentration of half-maximal effect.

Compound | activity change, negative = inhibition | Potency
COc1ccc(Nc2nc(-c3cccnc3)nc3ccccc23)cn1 | 0% | 
COc1ccc(S(=O)(=O)N2CCCCC2)cc1NC(=O)c1cc([N+](=O)[O-])ccc1N1CCOCC1 |  | 9.28 µM (active)
COc1ccc(Nc2ncnc3sc(-c4ccccc4)cc23)c(OC)c1 | -11% | 
O=C(CNC(=O)c1ccc(Br)o1)Nc1ccccc1 | 5.96% | 
COc1ccccc1N1CCN(S(=O)(=O)c2ccc(Cl)cc2)CC1 | 1.21% [at 0.00184 µM] | 
COc1ccc(CCNC(=O)c2c(C)nn(-c3ccccc3)c2Cl)cc1 | 17.6% | 
CC(C)c1c(C(=O)N/N=C/c2ccc(-c3ccccc3)cc2)nnn1-c1nonc1N | 13.7% | 
C=CCOc1ccc(/C=C/C(=O)OCC(=O)NC2CCCCCC2)cc1 | 26.8% | 
NS(=O)(=O)c1ccc(CCNC(=O)CNC(=O)Cc2ccccc2)cc1 | 23.1% | 
COc1ccc2nc(/N=C(\N)NC(=O)Nc3ccccc3)nc(C)c2c1 |  | 1.85 µM (active)
CCOc1ccccc1/C=N/Nc1nc2ccccc2o1 | -29.1% | 
CCOc1ccc(CN2CCN(CCCc3ccccc3)C(CCO)C2)cc1 (configuration not stated) | -7.9% | 
CC1CC(C)CN(C(=O)CCNC(=O)Cn2cnc3ccccc3c2=O)C1 (configuration not stated) | 10.9% | 
CC(C)[C@@H](NC(=O)OC(C)(C)C)C(=O)NCC1CCC(C(=O)N[C@@H](Cc2ccccc2)C(=O)O)CC1 (some centres not stated) | -7.46% | 
CC1(C(=O)OCC(=O)Nc2ncc(Cl)cc2Cl)CC1(Cl)Cl (configuration not stated) | 1.62% | 
COCCNC(=O)C(c1ccc(C)o1)N(Cc1cccs1)C(=O)c1snc(C(N)=O)c1N (configuration not stated) | -9.83% | 
COC(=O)c1cccc(N(C(=O)CNC(=O)c2cccs2)C(C(=O)NCC2CCCO2)c2ccc(OC)c(OC)c2)c1 (configuration not stated) | -17.6% | 
O=C(/C=C/c1ccco1)NC(=S)N1CCCCC1 | 38.6% | 
CCOc1ccc(-c2noc(CCC(=O)NC3CCCC3)n2)cc1OC | 1.54% | 
CCOC(=O)c1c(C)[nH]c2c1-c1ccccc1C(=O)C2=O |  | 1.47 µM (active)
CC(C)C(=O)NCC(c1cccs1)S(=O)(=O)c1ccc(F)cc1 (configuration not stated) | 4.58% | 
CC(NC(=O)c1cc2cc(Cl)ccc2oc1=N)c1ccccc1 (configuration not stated) | -10% | 
CC(C(=O)NC1CCCC1)N1CCN(S(=O)(=O)c2ccccc2Cl)CC1 (configuration not stated) | -12% | 
CCOc1ccc(-c2nnc3ccc(SC)nn23)cc1 | 19.5% | 
Cc1c(NC(=O)C(C)Oc2cccc(Cl)c2)c(=O)n(-c2ccccc2)n1C (configuration not stated) | 32.1% | 
COc1ccc(NC(=S)N2CCC(NC(=O)c3cccc(F)c3)CC2)cc1 | 6.61% | 

Compound | activity change, negative = inhibition | Potency
COc1cccc(NC(=O)NCc2ccc(F)cc2)c1 | 17.6% | 
CC(c1ccccn1)N(C)C(=O)c1ccc2nc(Cc3cccc(Cl)c3)oc2c1 (configuration not stated) | 14% | 
CCC(=O)Nc1nnc(S(=O)(=O)N2CCCc3ccccc32)s1 | 30.3% | 
CSc1ccc(CNCCN2CCOCC2)cc1 | -1.58% | 
COc1ccc(OCC(=O)Nc2cc(C)c(Cl)cc2OC)c([N+](=O)[O-])c1 | 36% | 
CN(CC(=O)Nc1cccc(F)c1)C(=O)C1CSC2(C)CCC(=O)N12 (configuration not stated) | -0.11% | 
CCN(CC(=O)Nc1cc(Cl)ccc1C)C(=O)CN1C(=O)NC2(CCCC2)C1=O | 12.9% | 
COC(=O)C1=C(Nc2ccc(OC)cc2)C=C(C)C(C(=O)OC)C1c1ccc(C)cc1 (configuration not stated) |  | 10.4 µM (active)
O=C(CNS(=O)(=O)c1ccccc1)N1CCN(C(=O)c2ccco2)CC1 | 39.3% | 
O=S(=O)(c1cccc(-c2nnc3n2CCCCC3)c1)N1CCOCC1 | 7.92% | 
COc1ccccc1NC(=O)C1=C(C)Nc2nc3ccccc3n2C1c1cccs1 (configuration not stated) |  | 13.1 µM (active)
CCCCN1C(=O)/C(=C2/Sc3ccc(Cl)cc3N2CC)SC1=S | -9.17% | 
O=C(NCCCN1CCCCC1)C1CC(=O)N(CCc2ccccc2)C1 (configuration not stated) | 28% | 
CCc1nc2cccnc2n1-c1ccc(C(=O)O)cc1 | 19.8% | 
CCn1c(SCC(=O)NC2CC2)nnc1-c1ccccn1 | -6.85% | 
CCN1CCN(c2ccc(S(=O)(=O)N3CCCCC3)cc2NC(=O)c2cccc(NC(C)=O)c2)CC1 |  | 13.1 µM (active)
O=C(CCCC(=O)N1CCN(c2cccc(Cl)c2)CC1)c1ccccc1 | -4.33% | 
Cc1ccc2nc(SCC(=O)N3CC(C)OC(C)C3)nc(=O)n2c1 (configuration not stated) | -18.9% | 
Cc1ccc(S(=O)(=O)NCC(=O)N2CCOCCOCCOCCOCC2)cc1 | 22.8% | 
CC(=O)c1c(C)[nH]c(C(=O)OCC(=O)Nc2c(C)n(C)n(-c3ccccc3)c2=O)c1C | 2.3% | 
COc1ccc(C)cc1NC(=S)N1CCOCC1 | 0.499% | 
Cc1csc(NC(=O)C2=COCCO2)n1 | 115% | 
CCCCn1c(-c2cccc(C)c2)nc2cc3[nH]c(=O)c(C(C)C)nc3cc21 |  | 9.28 µM (active)
CCOc1ccc(OCC)c(NC(=O)CN(C)S(=O)(=O)c2cccc3nsnc23)c1 |  | 1.17 µM (active)
Cc1ccc(F)cc1NC(=O)Cc1nn(C)c(=O)c2ccccc12 | -15.9% | 
O=C(CCCN1C(=O)/C(=C/c2ccco2)SC1=S)Nc1ccccc1 | -2.16% | 
